The source made the active and inactive calls. Unless noted, no rule for the calls is given here.
How the values were obtained:
[1] = tested on: XIP peptide (Xip251-270) binding; assay: small-molecule binders of XIP peptide, primary screen, biochemical, small-molecule microarray, fluorescence 635/667 nm, 0.1 µg/mL protein (AID 1182); conditions: fluorescent protein binding, 635 nm, higher = more signal, called active from +8 up or from −8 down
[2] = tested on: XIP peptide (Xip251-270); assay: small-molecule binders of XIP peptide, primary screen, biochemical, small-molecule microarray, fluorescence 635/667 nm, 0.5 µg/mL protein (AID 1183); conditions: small-molecule microarray binding, fluorescence 635 nm; higher = more signal
[3] = Plasmodium falciparum growth inhibition, primary screen, strain 3D7, DAPI fluorescence, 100 nL (AID 1184);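 also: parasites grown inside human red blood cells in medium with human serum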; conditions: P. falciparum 3D7 growth, 3 d, higher = more signal
[4] = biological target: Homeobox protein Hox-A13 (Mus musculus) (UniProt Q62424); assay: inhibitors of HoxA13-DNA binding, primary screen, biochemical, fluorescence polarization, labeled oligonucleotide (AID 1185); conditions: 15 min, higher = more signal, called active from +8 up or from −8 down
[5] = inhibitors of hydroxyurea-induced Chk1 phosphorylation, primary screen, imaging, HeLa, phospho-Chk1 antibody, percent positive cells (AID 1186); conditions: hydroxyurea-induced phospho-Chk1 immunofluorescence imaging, higher = more signal
[6] = inhibitors of hydroxyurea-induced Chk1 phosphorylation, primary screen, imaging, HeLa, phospho-Chk1 nuclear intensity (AID 1187); conditions: hydroxyurea-induced phospho-Chk1 immunofluorescence imaging, higher = more signal

Homeobox protein Hox-A13 (Mus musculus), sequence (Q62424 whole entry, looked up): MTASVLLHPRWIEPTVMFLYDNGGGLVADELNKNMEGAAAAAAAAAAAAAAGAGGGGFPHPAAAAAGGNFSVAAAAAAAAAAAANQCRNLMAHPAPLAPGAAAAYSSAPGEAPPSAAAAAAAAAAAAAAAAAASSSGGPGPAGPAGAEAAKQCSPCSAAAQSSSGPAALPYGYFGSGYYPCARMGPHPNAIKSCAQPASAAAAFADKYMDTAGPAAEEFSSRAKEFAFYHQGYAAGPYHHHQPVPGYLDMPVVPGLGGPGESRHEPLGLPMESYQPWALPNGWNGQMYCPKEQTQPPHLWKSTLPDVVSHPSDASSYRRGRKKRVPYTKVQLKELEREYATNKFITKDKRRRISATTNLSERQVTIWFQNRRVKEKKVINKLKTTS

SMILES | composite z-score [1] | composite z-score [2] | z-score [3] | z-score [4] | z-score [5] | z-score [6]
O=C1NC(=O)C2C1C=CC(C(O)c1cccs1)N2Nc1ccccn1 (stereo not drawn) | 1.43 (inactive) | 0.438 | 0.197 | -5.03 (inactive) | -0.0367 (inactive) | -0.263 (inactive)
C=C(C(=O)CC[C@@H](OC(=O)c1cccnc1)c1ccc(OCCO)cc1)C(C)C | 1.15 (inactive) | 0.611 | -0.496 | -3.94 (inactive) | 1.38 (inactive) | 1.36 (inactive)
O=C(NCCN1CCOCC1)[C@@H]1c2ccccc2C(=O)N(Cc2cc(F)cc(C(F)(F)F)c2)[C@H]1c1ccc(CO)cc1 | 0.376 (inactive) | 0.372 | 0.0111 | -4.42 (inactive) | -0.189 (inactive) | -0.151 (inactive)
O=C(N1CCCCC1)[C@]1(CCS(=O)(=O)c2ccccc2)N=C(c2ccc(OCCCO)cc2)O[C@@H]1c1ccccc1 | 1.29 (inactive) | 0.75 | -2.79 | -5.68 (inactive) | -0.599 (inactive) | -1 (inactive)
CCCCCCC#C[Si](O[C@H](c1ccccc1)c1cn([C@H](C)c2ccccc2)nn1)(C(C)C)C(C)C | -0.131 (inactive) | -0.012 | 0.308 | 0.337 (inactive) | -0.341 (inactive) | -0.487 (inactive)
CN1C(=O)C2C=CC(C(O)C=Cc3ccc([N+](=O)[O-])cc3)N(N3CCCCC3)C2C1=O (stereo not drawn) | 0.62 (inactive) | 0.776 | 0.986 | -4.74 (inactive) | 0.579 (inactive) | -0.157 (inactive)
COc1ccc([Si](C)(C)[C@@H]2[C@@H](CCO)O[C@]3(C(=O)N(Cc4ccc(N5C(=O)c6cccc7cccc5c67)cc4)c4ccccc43)[C@H]2C)cc1 | 0.476 (inactive) | 0.596 | -2.68 | -0.946 (inactive) | -0.903 (inactive) | -0.198 (inactive)
O=C1c2ccccc2[C@@]2(Cc3ccccc3N(Cc3ccccc3)C2=O)[C@H](c2ccc(CO)cc2)N1Cc1ccccc1C(F)(F)F | 3.2 (inactive) | 0.878 | -0.275 | -2.79 (inactive) | -0.21 (inactive) | -0.154 (inactive)
C=CCOC(=O)[C@H]1[C@@H]2C(=O)O[C@@H](c3ccccc3)[C@@H](c3ccccc3)N2[C@@H](c2ccc(OCCOC(=O)[C@@H]3C[C@@H]4C(=O)NCC(=O)N4[C@@H]3c3ccc(O)cc3)cc2)[C@]12C(=O)Nc1ccc(I)cc12 | 0.2 (inactive) | 0.825 | -1.11 | 0.274 (inactive) | 0.147 (inactive) | 0.192 (inactive)
O=C(CS)NCCCCCNC(=O)[C@H]1C[C@H]2C(=O)N[C@@H](Cc3ccccc3)C(=O)N2[C@H]1c1cccc(OCCO)c1 | 0.296 (inactive) | 0.812 | 0.0332 | -2.76 (inactive) | 0.0034 (inactive) | 0.483 (inactive)
CCOC(=O)C1=CC[C@@H](c2ccccc2)N(S(=O)(=O)c2ccc(C)cc2)[C@H]1c1ccc(C#N)cc1 | 0.432 (inactive) | 0.728 | -1.95 | 0.426 (inactive) | 0.972 (inactive) | 0.136 (inactive)
[N-]=[N+]=Nc1ccccc1[C@H]1OC(c2ccc(OCCCO)cc2)=N[C@@]1(CCS(=O)(=O)c1ccccc1)C(=O)N1CCOCC1 | 1.72 (inactive) | 0.562 | -2.04 | -1.14 (inactive) | -0.0149 (inactive) | 0.0382 (inactive)
O=C1C2C=CC(C(O)CCc3ccccc3)N(Nc3ccccc3)C2C(=O)N1c1ccccc1 (stereo not drawn) | 0.792 (inactive) | 0.802 | -0.467 | -3.23 (inactive) | 0.684 (inactive) | 0.448 (inactive)
C=CCN1C(=O)[C@@]2(O[C@@H](CCO)[C@H]([Si](C)(C)c3ccc(OC)cc3)[C@H]2C)c2cc(N3C(=O)COc4ccccc43)ccc21 | 1.28 (inactive) | 0.623 | -2.68 | -4.65 (inactive) | -1.39 (inactive) | -0.883 (inactive)
C=C(/C(=C/C[C@@H](OC(C)=O)c1ccc(CO)o1)c1cnc2ccccc2c1)C(C)C | 0.64 (inactive) | 0.764 | -1.43 | -5.54 (inactive) | -0.0375 (inactive) | 0.0518 (inactive)
C=C(CCCC)C(=O)CC[C@H](OC(C)=O)c1ccc(CO)o1 | 0.35 (inactive) | 0.0921 | -1.82 | -3.62 (inactive) | -0.059 (inactive) | -0.222 (inactive)
COc1ccc([Si](C)(C)[C@H]2[C@H](CC(=O)N3CCC[C@H]3CO)O[C@@]3(C(=O)N(c4ccccc4)c4ccccc43)[C@@H]2C)cc1 | 0.511 (inactive) | 0.531 | -0.887 | -3.87 (inactive) | -1.18 (inactive) | -0.219 (inactive)
CO[C@H]1O[C@H](CO)[C@@H](OC(=O)Nc2ccc(C(F)(F)F)cc2)[C@H](OC(=O)Nc2ccccc2)[C@@H]1OC(=O)Nc1ccccc1 | 0.384 (inactive) | 0.62 | -0.0799 | -5.23 (inactive) | 0.666 (inactive) | 0.389 (inactive)
